Assay results reported in PubChem BioAssay.
The source made the active and inactive calls. Cut-off read from the data, not from the text of the source, unless noted: active = inhibition above about 80%; inactive = the rest.

Columns and labels:
[1] = LFS_MB_P medulloblastoma growth inhibition, cell-based, chromothripsis tumors, cisplatin or BGB combos (AID 1671449); settings: LFS_MB_P medulloblastoma cells;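 note: cells exposed for 96 hours; 0% = vehicle DMSO and 100% = killing by high DMSO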
[2] = HDN33 neuroblastoma growth inhibition, cell-based, chromothripsis tumors, cisplatin or BGB combos (AID 1671450); settings: HDN33 neuroblastoma cells, stronger effect = higher value;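 note: cells exposed to compound for four days; 0% = vehicle DMSO and 100% = cell killing by high DMSO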
[3] = ICB984 medulloblastoma cell growth inhibition, synergistic combos for chromothripsis tumors, cisplatin or BGB combos (AID 1671451; call rule not given here;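 note: cells exposed for 96 hours before readout; 0% = vehicle DMSO and 100% = killing by high DMSO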); settings: ICB984 medulloblastoma cells, drug combinations, stronger effect = higher value
[4] = LFS_MB_1R medulloblastoma cell growth inhibition, synergistic combos for chromothripsis tumors, cisplatin or BGB combos (AID 1671452); settings: LFS_MB_1R medulloblastoma cells, stronger effect = higher value;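 note: cells exposed for 96 hours before readout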
[5] = HTB85 osteosarcoma cell growth inhibition, synergistic combos for chromothripsis tumors, BGB or cisplatin IC20 combos (AID 1671453); settings: HTB85 osteosarcoma cells, drug combinations, stronger effect = higher value;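 note: cells exposed for 96 hours before readout; 0% = vehicle DMSO and 100% = high DMSO killing control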
[6] = CRL2098 osteosarcoma cell growth inhibition, synergistic combos for chromothripsis tumors, BGB or cisplatin IC20 combos (AID 1671454); settings: CRL2098 osteosarcoma cells, drug combinations, stronger effect = higher value;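 note: cells exposed for 96 h before readout; 0% = vehicle DMSO and 100% = killing by high DMSO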
[7] = HD-MB03 medulloblastoma cell growth inhibition, synergistic combos for chromothripsis tumors, BGB or cisplatin IC20 combos (AID 1671455; in the data active = inhibition above about 83%;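 note: 0% = vehicle DMSO and 100% = high DMSO as cytotoxic control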); settings: HD-MB03 medulloblastoma cells, stronger effect = higher value
[8] = UWB1.289 ovarian carcinoma cell growth inhibition, synergistic combos for chromothripsis tumors, BGB or cisplatin combos (AID 1671456); settings: UWB1.289 ovarian carcinoma cells, stronger effect = higher value;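 note: cells exposed to compound for four days; 0% = vehicle DMSO and 100% = killing by high DMSO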
[9] = LFS_MB_2R medulloblastoma cell growth inhibition, synergistic combos for chromothripsis tumors, cisplatin combos (AID 1671457); settings: LFS_MB_2R medulloblastoma cells, stronger effect = higher value;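 note: cells exposed to compound for four days before readout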
[10] = MDA-MB-436 breast carcinoma cell growth inhibition, synergistic combos for chromothripsis tumors, BGB or cisplatin combos (AID 1671458; call rule not given here;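 note: cells exposed for 96 hours; 0% = vehicle DMSO and 100% = killing by high DMSO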); settings: MDA-MB-436 breast carcinoma growth inhibition, drug combinations, stronger effect = higher value
[11] = UWB1.289_BRCA1 ovarian cancer growth, cell-based, BGB or cisplatin combinations (AID 1671459); settings: UWB1.289 BRCA1 ovarian carcinoma, drug combinations, stronger effect = higher value
[12] = human astrocyte viability loss, single and combined drugs, cytotoxicity control for chromothriptic childhood tumor combination screen, cell-based, BGB or cisplatin IC20 combos (AID 1671460); settings: Human astrocytes, drug combinations, stronger effect = higher value;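 note: cells exposed to compounds for 96 hours before viability readout; 0% = vehicle and 100% = killing control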
[13] = growth inhibition of BT084 medulloblastoma cells, cell-based, ICGC_MB145, cisplatin and BGB IC40 combos (AID 1671461); settings: drug combinations, stronger effect = higher value;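 note: cells exposed to drugs for 96 hours; 0% = vehicle DMSO and 100% = high DMSO full killing control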
[14] = growth inhibition of RCMB18 medulloblastoma cells, cell-based, cisplatin and BGB IC40 combos (AID 1671462); settings: stronger effect = higher value;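 note: cells exposed to compound for four days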
[15] = growth inhibition of CRL1545 osteosarcoma cells, cell-based, cisplatin and BGB IC20 combos (AID 1671464); settings: stronger effect = higher value;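 note: cells exposed to compound for 96 hours before readout; 0% = vehicle DMSO and 100% = high DMSO killing control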
[16] = at 0.5 µM, stronger effect = higher value
[17] = measured here: combination with BGB IC20, at 0.005 µM
[18] = measured here: combination with BGB IC40, at 0.005 µM
[19] = measured here: combination with BGB IC40, at 0.05 µM
[20] = measured here: combination with cisplatin, at 0.5 µM, stronger effect = higher value
[21] = measured here: combination with cisplatin, at 5 µM, stronger effect = higher value
[22] = measured here: with BGB IC20 combination, at 0.5 µM
[23] = measured here: with cisplatin IC20 combination, at 0.5 µM
[24] = measured here: 5 uM single agent, at 5 µM
[25] = measured here: combination with cisplatin, at 0.5 µM
[26] = measured here: combination with cisplatin, at 5 µM
[27] = measured here: with BGB IC20, at 0.5 µM
[28] = measured here: with BGB IC20, at 5 µM
[29] = measured here: with cisplatin IC20, at 0.5 µM
[30] = measured here: with cisplatin IC20, at 5 µM
[31] = measured here: combination with BGB at IC20, at 0.5 µM
[32] = measured here: combination with cisplatin at IC20, at 0.5 µM
[33] = measured here: combo with BGB at IC20, at 0.5 µM
[34] = measured here: combo with cisplatin at IC20, at 0.5 µM
[35] = measured here: inhibition with BGB combination, at 0.05 µM
[36] = measured here: inhibition with cisplatin combination, at 0.05 µM
[37] = measured here: BGB combination, at 0.5 µM
[38] = measured here: BGB combination, at 5 µM
[39] = measured here: cisplatin combination, at 0.5 µM
[40] = measured here: cisplatin combination, at 5 µM
[41] = BGB combination, concentration series, at 5 µM
[42] = cisplatin combination, concentration series, at 5 µM
[43] = measured here: combo with BGB IC20, at 0.5 µM
[44] = measured here: combo with cisplatin IC20, at 0.5 µM
[45] = cisplatin combination, at 0.5 µM
[46] = measured here: BGB IC40 combination 0.05 uM, at 0.05 µM
[47] = measured here: BGB IC40 combination, at 0.05 µM

SMILES: CC1CNC(=O)NC1=O (stereo unspecified)
- inhibition [1, 16]: -30.6% (inactive)
- inhibition [1, 17]: -22%
- inhibition [1, 18]: -7.63%
- inhibition [1, 19]: -15.7%
- inhibition [1, 20]: -39.2%
- inhibition [1, 21]: -13.3%
- inhibition ([2]; BGB combo, at 5 µM): -40.2%
- inhibition ([2]; at 0.5 µM): -17.3% (inactive)
- inhibition ([2]; cisplatin combo, at 5 µM): -24%
- inhibition [2, 22]: -4.75%
- inhibition [2, 23]: -15.4%
- inhibition ([2]; single agent, at 5 µM): 2.08%
- inhibition ([3]; BGB IC20 combo, at 0.005 µM): -33.2%
- inhibition ([3]; BGB IC40 combo, at 0.005 µM): -36.3%
- inhibition ([3]; BGB IC40 combo, at 0.05 µM): -20.7%
- inhibition ([3]; at 0.5 µM): -43.5% (inactive)
- inhibition ([3]; cisplatin combo, at 0.05 µM): -20.7%
- inhibition ([3]; cisplatin combo, at 0.5 µM): -62.7%
- inhibition ([3]; cisplatin combo, at 5 µM): -40.7%
- inhibition [3, 24]: -37.5%
- inhibition ([4]; at 0.5 µM): -30.6% (inactive)
- inhibition [4, 19]: -35.2%
- inhibition [4, 25]: 5.53%
- inhibition [4, 26]: 23.2%
- inhibition ([5]; at 0.5 µM): -31.7% (inactive)
- inhibition [5, 27]: -55.6%
- inhibition [5, 28]: -9.18%
- inhibition [5, 29]: -36.4%
- inhibition [5, 30]: -7.78%
- inhibition ([5]; single agent, at 5 µM): -19.6%
- inhibition ([6]; at 0.5 µM): -81.6% (inactive)
- inhibition [6, 31]: -71.8%
- inhibition [6, 32]: -130%
- inhibition ([7]; at 0.5 µM): 7.56% (inactive)
- inhibition [7, 33]: 12%
- inhibition [7, 34]: 16.9%
- inhibition ([8]; at 0.5 µM): -15.4% (inactive)
- inhibition [8, 35]: -40%
- inhibition [8, 36]: -20.8%
- inhibition ([9]; at 0.5 µM): -25.2% (inactive)
- inhibition [9, 25]: -28%
- inhibition [9, 26]: -26.8%
- inhibition ([10]; at 0.5 µM): -18.9% (inactive)
- inhibition [10, 37]: -18.5%
- inhibition [10, 38]: -17.9%
- inhibition [10, 39]: -32%
- inhibition [10, 40]: -4.6%
- inhibition [11, 41]: 1.37%
- inhibition ([11]; at 0.5 µM): -11% (inactive)
- inhibition [11, 42]: 10.9%
- inhibition ([12]; at 0.5 µM): 12.2% (inactive)
- inhibition [12, 43]: 9.11%
- inhibition [12, 44]: 12%
- inhibition ([13]; at 0.5 µM): -12.5% (inactive)
- inhibition [13, 45]: -19.5%
- inhibition ([13]; cisplatin combination, at 5 µM): -47.1%
- inhibition [13, 46]: -27%
- inhibition ([13]; single agent, at 5 µM): -16.6%
- inhibition ([14]; at 0.5 µM): -12% (inactive)
- inhibition ([14]; cisplatin combo, at 5 µM): -15.1%
- inhibition [14, 47]: -20.6%
- inhibition [14, 25]: -13.2%
- inhibition ([14]; single agent, at 5 µM): -49.2%
- inhibition ([15]; at 0.5 µM): -21.8% (inactive)
- inhibition [15, 22]: -10.4%
- inhibition [15, 23]: -27.5%
- inhibition ([15]; single agent, at 0.05 µM): 3.21%
- inhibition ([15]; single agent, at 5 µM): -10.2%

SMILES: Cn1cc(-c2cnn3c(N)c(Br)c([C@H]4CCCNC4)nc23)cn1
- inhibition [1, 16]: 20.2% (inactive)
- inhibition [1, 17]: -7.68%
- inhibition [1, 18]: 93.8%
- inhibition [1, 19]: 11.8%
- inhibition [1, 20]: 10.2%
- inhibition [1, 21]: -24.2%
- inhibition ([2]; BGB combo, at 5 µM): 73.2%
- inhibition ([2]; at 0.5 µM): 22.3% (inactive)
- inhibition ([2]; cisplatin combo, at 5 µM): 83.7%
- inhibition [2, 22]: 9.52%
- inhibition [2, 23]: 28.6%
- inhibition ([2]; single agent, at 5 µM): 88.5%
- inhibition ([3]; BGB IC20 combo, at 0.005 µM): -13.9%
- inhibition ([3]; BGB IC40 combo, at 0.005 µM): -26.3%
- inhibition ([3]; BGB IC40 combo, at 0.05 µM): -14.6%
- inhibition ([3]; at 0.5 µM): -16.3% (inactive)
- inhibition ([3]; cisplatin combo, at 0.05 µM): -20.5%
- inhibition ([3]; cisplatin combo, at 0.5 µM): -27.1%
- inhibition ([3]; cisplatin combo, at 5 µM): -5.82%
- inhibition [3, 24]: -16.1%
- inhibition ([4]; at 0.5 µM): 2.92% (inactive)
- inhibition [4, 19]: -16.9%
- inhibition [4, 25]: 5.45%
- inhibition [4, 26]: -19.5%
- inhibition ([5]; at 0.5 µM): -14.3% (inactive)
- inhibition [5, 27]: 4.42%
- inhibition [5, 28]: 66.4%
- inhibition [5, 29]: -18.4%
- inhibition [5, 30]: 80.6%
- inhibition ([5]; single agent, at 5 µM): 52.9%
- inhibition ([6]; at 0.5 µM): -2.8% (inactive)
- inhibition [6, 31]: -24%
- inhibition [6, 32]: -3.06%
- inhibition ([7]; at 0.5 µM): 6.2% (inactive)
- inhibition [7, 33]: 2.25%
- inhibition [7, 34]: 17.7%
- inhibition ([8]; at 0.5 µM): 28.5% (inactive)
- inhibition [8, 35]: -6.38%
- inhibition [8, 36]: -4.25%
- inhibition ([9]; at 0.5 µM): -5.31% (inactive)
- inhibition [9, 25]: -14.4%
- inhibition [9, 26]: -6.17%
- inhibition ([10]; at 0.5 µM): 29.3% (inactive)
- inhibition [10, 37]: 21.8%
- inhibition [10, 38]: 53.4%
- inhibition [10, 39]: 36.8%
- inhibition [10, 40]: 73.3%
- inhibition [11, 41]: 103%
- inhibition ([11]; at 0.5 µM): 7.13% (inactive)
- inhibition [11, 42]: 119%
- inhibition ([12]; at 0.5 µM): -19% (inactive)
- inhibition [12, 43]: -17.5%
- inhibition [12, 44]: -30.9%
- inhibition ([13]; at 0.5 µM): 11% (inactive)
- inhibition [13, 45]: 16.1%
- inhibition ([13]; cisplatin combination, at 5 µM): -105%
- inhibition [13, 46]: 5.34%
- inhibition ([13]; single agent, at 5 µM): 34.7%
- inhibition ([14]; at 0.5 µM): 4.28% (inactive)
- inhibition ([14]; cisplatin combo, at 5 µM): 22.7%
- inhibition [14, 47]: -33.2%
- inhibition [14, 25]: -3.81%
- inhibition ([14]; single agent, at 5 µM): 47.3%
- inhibition ([15]; at 0.5 µM): 79.7% (inactive)
- inhibition [15, 22]: 73.9%
- inhibition [15, 23]: 82.3%
- inhibition ([15]; single agent, at 0.05 µM): 19%
- inhibition ([15]; single agent, at 5 µM): 92.3%
